# Sampled rows, rich in hits. Any-hit rate of the full collection: about 1.6%.
# KCNQ2 inh = inhibitors of rat KCNQ2 potassium channel | CHO-K1 KCNQ2, FluxOR thallium flux, 20 min; hits give low values | 310,000 compounds, 1.1% hits | B-score at 10 µM | AID 2156;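 active means fluorescence ratio B-score at most minus 3 library SDs, with starting brightness B-score within 2 library SDs, cut at about -5.5 in these data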
# KCNQ2 pot = potentiators of rat KCNQ2 potassium channel. O88943. CHO-K1 KCNQ2, FluxOR thallium flux fluorescence; hits give high values. B-score at 10 µM. 310,000 compounds, 0.54% hits. AID 2239;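 active means fluorescence ratio B-score at least 3 SD of library B-scores, with initial fluorescence B-score within 3 of them, cut at about 5.3 in these data; same plate scores as AID 2156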;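 further: B-score of peak minus minimum over baseline fluorescence ratio after K+ and Tl+ stimulus; positive B-score means potentiation of KCNQ2 with more thallium influx and brighter signal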
# * = called active by the depositor; i = inactive; . = no result given.
SMILES,KCNQ2 inh,KCNQ2 pot
Fc1ccc2nc(Nc3nc4c(F)cc(F)cc4s3)sc2c1,i,4.89
CCc1cc(C(=O)OC)c(NC(=O)C2CC(=O)NN2Cc2ccccc2)s1 (centres undefined),-5.91*,-5.91
C=CCn1c(SCc2csc(C)n2)nc2sc3c(c2c1=O)CCCCC3,-8.14*,-8.14
CCCc1nc2ccccc2c(C(=O)OCC(=O)NCc2ccc3c(c2)OCO3)c1CC,i,.
COc1cccc(-c2nn(-c3ccc(F)cc3)cc2C(=O)NCC2CCCO2)c1 (centres undefined),i,0.61
O=C(NCc1nc2ccccc2[nH]1)c1ccccc1F,i,1.07
CC(Oc1ccc2c(-c3ccccc3)cc(=O)oc2c1)C(=O)NCC(O)c1ccccc1 (centres undefined),i,0.76
COCc1cc(Sc2ccc(Cl)cc2)nc(-c2ccccc2)n1,-5.88*,-5.88
COc1ccc(C(=O)N/C(=C\c2cn(C)c3ccccc23)C(=O)N2CCOCC2)cc1,i,.
Cc1c(C)c(C)c(C(=O)C2CCN(c3ccc([N+](=O)[O-])cn3)CC2)c(C)c1C,i,.
CC1=C(C(=O)OCC2CCCCC2)C(c2ccc(O)cc2)NC(=O)N1 (centres undefined),i,1.68
Cc1ccc(SCc2ccc(C(=O)Nc3cccc([N+](=O)[O-])c3C)cc2)cc1,-5.64*,-5.64
O=C(CN1C(=O)CC(c2ccccc2)=Nc2ccccc21)NCc1ccccc1,-5.57*,-5.57
CCc1nc2ccccc2c(C(=O)OCC(=O)NCc2ccc3c(c2)OCO3)c1C,-5.85*,-5.85
COc1ccc(C(=O)Nc2cc(OC)ccc2OC)cc1,i,0.02
COc1ccccc1/C=C/C(=O)NNC(=O)c1cccs1,i,0.28
COc1cccc(CNC(=O)c2ccc(NC(=O)C3=CSCCO3)cc2)c1,i,1.11
c1ccc2c(Nc3nc(N4CCOCC4)c4ccccc4n3)cccc2c1,-6.55*,-6.55
COc1ccc(CC(=O)Nc2cccc(/C(C)=N/NC(=O)c3cccc([N+](=O)[O-])c3)c2)cc1,-6.04*,-6.04
O=C(c1ccccc1)n1ccc(-c2cccs2)n1,i,8.59*
S=C(NC1CCCCCC1)NC1CCCC1,i,0.57
CCCCN(C)Cc1c(C(=O)N2CCc3ccccc3C2)nc2ccc(Cl)cn12,-5.64*,-5.64
COCCNC(=S)N(CCO)Cc1cc2cc3c(cc2[nH]c1=O)OCCO3,i,.
CC(C)N1CCc2c(sc(NC(=O)c3nc4ccccc4s3)c2C(N)=O)C1,i,.
COCCN(C(=O)CC1C(=O)NCCN1Cc1ccc(-c2ccccc2)cc1)C(C)C (centres undefined),i,0.54
SMILES,KCNQ2 inh,KCNQ2 pot
CSc1c(CN2CCN(C)CC2)c2ccccc2n1C,i,.
CCCCn1c(C23CC4CC(CC(C4)C2)C3)n[nH]c1=S,i,1.04
O=C(CN1CCc2ccccc2C1)Nc1ccccc1F,i,.
CN(C)C(=S)Nc1ccc2c(c1)OCCO2,i,0.02
Cc1ccc(S(=O)(=O)NCCC(=O)Nc2cc(S(=O)(=O)N(C)C)ccc2C)cc1C,i,0.58
Cc1ccc(OCC(=O)NNC(=O)CCc2ccccc2)c(Br)c1,i,.
CCOc1ccccc1NC(=O)C(NCC1CCCCC1)c1ccccc1 (centres undefined),-5.78*,-5.78
Nc1nc(C2CCOCC2)cs1,i,.
Cc1cccc(OCCCn2c(=O)sc3ccccc32)c1,i,.
COc1ccc(Cl)cc1C(=O)NCCN(C)C,i,0.4
O=C(O)COc1ccccc1Cc1ccccc1,i,.
CN(C)CCOC(=O)c1ccc(COc2ccccc2Br)o1,i,1.31
CCNC(=S)N/N=C(\C)c1cccc([N+](=O)[O-])c1,i,0.99
COc1ccc(C(=O)Nc2ccccc2C(N)=O)cc1,i,0.25
COc1ccc2ccccc2c1CN(C)Cc1ccccc1,i,1.68
CCOC(=O)C1=C(C)NC(C)=C(C(=O)OC)C1c1cccc(Cl)c1Cl (centres undefined),-7.53*,-7.53
CN(C)C(=O)C(OC(=O)c1ccc2ccccc2n1)c1ccccc1 (centres undefined),i,.
C=CCc1cccc(/C=N/NC(=O)CNc2ccccc2OC)c1O,i,6.2*
C/C(CCC(C)C)=N\Nc1cc(C)c2ccccc2n1,-8.32*,-8.32
CCN(CC(=O)Nc1ccc(NC(C)=O)cc1)C(=O)/C=C/c1ccc2c(c1)OCO2,i,.
COc1ccc(CCNC(=O)CSc2nnc(-c3ccccc3)c3ccccc23)cc1OC,i,.
O=C(NCCc1cn2ccsc2n1)C1CCCCC1,i,0.14

# Screening data: PubChem, Johns Hopkins Ion Channel Center
